# From ChEMBL document CHEMBL3988442, “University of Dundee, Small-Polar-MMV Screening Library” (2021)
# Hit rate of the full screen: of about 48,000 compounds, about 13,000 (27%) showed an effect of 50% or more. The list shows a part of the results.
# Test system: Wolbachia pipientis
# Experiment: Anti-Wolbachia Cell-Based Screen
# Type: functional
# Parameters: scale not given: in the data most compounds retested in dose-response had high values
# Details: 5 µM
row,SMILES,Percent Effect [%]
1,CNc1ncccc1C(=O)N1CCN(C)C2(CCN(C)CC2)C1,-3.315
2,Cl.O=C1NC2(CCNCC2)CC1c1ccccc1 (stereo not given),-38.6
3,CCCN1CCN(C(=O)c2ccnc(N)c2)[C@H]2CS(=O)(=O)C[C@H]21,-9.553
4,Cc1cccnc1CN1CCC2(CC(Nc3ccncn3)C2)C1 (stereo not given),130.7
5,Clc1ccccc1CNC(Cn1cncn1)c1ccccc1 (stereo not given),-5.969
6,O=C(O)C(F)(F)F.O=C(O)C(F)(F)F.O=C1N(c2ccsc2)CCC12CCCN(Cc1cccnc1)C2 (stereo not given),4.008
7,CN(C)C(=O)CN1C[C@@H]2CC[C@H](C1)N(C(=O)Cc1ccccc1Cl)C2,-1.206
8,CCOC(=O)[C@@H]1[C@@H](c2ccccc2)CN2CCN(C(C)=O)C[C@H]12,87.07
9,CN1CCc2c(CNC(=O)c3nccn3C)cncc2C1.Cl.Cl.Cl,16.49
10,CC(C)OC(=O)N1C[C@H]2CC[C@@H]1CN(Cc1cccnc1)C2,-10.82
11,CO[C@@H]1CCN(c2ncc(F)cn2)[C@@H]2CN(CC3CC3)C[C@@H]21,9.085
12,N#Cc1cccc(CN2C[C@@H]3CN(c4ncccn4)C[C@@H]3C2)c1.O=C(O)C(F)(F)F,114.7
13,O=C(NCCc1ccncc1)[C@H]1CC[C@@H]2[C@@H](CCN2CC2CC2)O1.O=C(O)C(F)(F)F.O=C(O)C(F)(F)F,1.654
14,COCC1CC2(CCN(CC3CC3)CC2)CN1Cc1ccccn1.O=C(O)C(F)(F)F.O=C(O)C(F)(F)F (stereo not given),83.44
15,CCOC(=O)[C@@H]1[C@@H](c2ccccc2)CN2CCN(C(=O)C3CC3)C[C@H]12,90.7
16,c1ccc(O[C@@H]2CC[C@H]3[C@H]2OCCN3Cc2ccsc2)nc1,-6.73
17,CC(=O)N1C[C@H]2CNC[C@@]2(C(=O)NCCNc2ccncc2C)C1,-5.626
18,CCCS(=O)(=O)N1CCc2c(COCC)cncc2C1.O=C(O)C(F)(F)F,0.2019
19,O=C(O)C(F)(F)F.O=C(O)C(F)(F)F.O=C(O)C(F)(F)F.c1ccc(CN2CCOC3(CCN(c4ncccn4)CC3)C2)nc1,-2.349
20,CC(C)CNC(=O)[C@H]1C[C@@H]2CN(Cc3cccnc3)C[C@H]1O2.O=C(O)C(F)(F)F.O=C(O)C(F)(F)F,1.995
21,O=C(O)C(F)(F)F.O=S(=O)(C1CC1)N1CCOC2(CCCN(Cc3ccccn3)C2)C1 (stereo not given),85.16
22,Cc1cnc(N2CCOC3(CCCN(CC(=O)N(C)C)C3)C2)nc1.O=C(O)C(F)(F)F.O=C(O)C(F)(F)F (stereo not given),-7.39

row,SMILES,Percent Effect [%]
1,CNC(=O)[C@@]12CCCN(c3ncccn3)[C@@H]1CN(C)C2.O=C(O)C(F)(F)F,-0.06284
2,CN(C)[C@@H]1CN(C(=O)Cc2ccc(F)cc2)[C@@H]2CCCO[C@H]12.O=C(O)C(F)(F)F,85.9
3,CN(C)C(=O)N1CCC2(C1)CN(c1cccnc1)C(=O)CN2C (stereo not given),109.4
4,Fc1cnc(N2CC3(CCN(CC4CC4)C3)C2)nc1.O=C(O)C(F)(F)F,6.625
5,O=C(O)C(F)(F)F.O=C(O)C(F)(F)F.c1ccc(O[C@@H]2CN(Cc3nccs3)[C@@H]3CCCO[C@@H]32)nc1,-2.827
6,CCc1ccc(OCC(=O)N2CCN(CC)CC2)cc1,-2.93
7,CN(C)C[C@]12COC[C@H]1CN(Cc1ccc3ccccc3n1)C2.O=C(O)C(F)(F)F.O=C(O)C(F)(F)F.O=C(O)C(F)(F)F,-5.05
8,CCN(C)c1ncc2c(c1C(=O)O)CCN(C1CCOC1)C2.O=C(O)C(F)(F)F.O=C(O)C(F)(F)F (stereo not given),-4.446
9,O=C(NCC1CC[C@@]2(CNCCOC2)O1)c1cccnc1 (stereo not given in full),-3.368
10,CC(C)N(C)C(=O)C1CCC2(CCNCC2)O1.Cl (stereo not given),-5.93
11,COc1cccc(CC(C)NCC(=O)Nc2ccccc2C)c1 (stereo not given),0.2022
12,c1ccc(-c2cc(CN3C[C@H]4CC[C@H]3C4)on2)cc1,0.1259
13,O=C(C1CCCO1)N1CCC2(CC1)CNCCO2 (stereo not given),-5.383
14,CCOCCN1C[C@H](C(=O)Nc2cccnc2)[C@@H]2CCO[C@@H]2C1.O=C(O)C(F)(F)F.O=C(O)C(F)(F)F,4.673
15,Cc1n[nH]c2c1C(c1ccsc1)SCC(=O)N2 (stereo not given),0.06284
16,N#CC1(c2ccccc2)CCN(C(=O)C2CCCN(C(N)=O)C2)CC1 (stereo not given),6.737
17,COCCN1C[C@H]2CCC[C@@H](CNc3ncccn3)[C@H]2C1.O=C(O)C(F)(F)F.O=C(O)C(F)(F)F,1.407
18,CN1CCO[C@@H]2CN(S(=O)(=O)c3cccnc3)C[C@@H]2C1.O=C(O)C(F)(F)F.O=C(O)C(F)(F)F,131.4
19,CC(C)CN1CCCC2(CCN(c3ccc(C#N)cn3)C2)C1.O=C(O)C(F)(F)F (stereo not given),-6.214
20,CCc1cc(CN(C)C(=O)CN2CC(Cc3ccccc3)CC2=O)on1 (stereo not given),4.825
21,Cc1noc(C)c1CN1CCCC2(CCN(CC3CCCC3)C2)C1.O=C(O)C(F)(F)F (stereo not given),102.6
22,CNc1ncccc1C(=O)N1CCC2(CCN(C)C2)CC1,-14.87

row,SMILES,Percent Effect [%]
1,c1cncc(C(Cn2cnnc2)N2CCOCC2)c1 (stereo not given),3.663
2,CC(=O)N1CCC2(CN(CC3CCCC3)C2)C1.O=C(O)C(F)(F)F,-16.93
3,Cc1ccc2c(n1)N(C)CCN(CCN1CCCC1)C2.O=C(O)C(F)(F)F.O=C(O)C(F)(F)F.O=C(O)C(F)(F)F,31.59
4,Cc1cccc(CN2CCN3C(=O)NC[C@H]3C2)n1,-6.805
5,O=C(O)C(F)(F)F.c1cncc(CN2C[C@H]3CCC[C@@H](CNc4cnccn4)[C@H]3C2)c1,134.5
6,COCCNC1(c2ccc(Cl)cc2)CCOCC1,5.533
7,O=C(C1CC1)N1CCc2c(ncnc2N2CCN3CCCC3C2)C1 (stereo not given),16.5
8,O=C(Cc1ccsc1)N1C[C@@H]2OCCN(CC3CC3)[C@@H]2C1.O=C(O)C(F)(F)F,-8.837
9,O=C(O)C(F)(F)F.O=C(O)C(F)(F)F.O=C1N(c2ccsc2)CCC12CCCN(Cc1ccccn1)C2 (stereo not given),2.891
10,COCCN1CCN(c2cccc(C)n2)Cc2ccc(C)nc21.O=C(O)C(F)(F)F.O=C(O)C(F)(F)F,115.7
11,CCN(C)c1nccc(N2CCN[C@H]3CS(=O)(=O)C[C@H]32)n1,-8.792
12,Cc1ncc(CN2CCN(C(=O)N(C)C)[C@@H]3CS(=O)(=O)C[C@@H]32)cn1,93.36
13,Cc1ccc([C@]2(O)CC[C@H]3CN(Cc4ccncc4)C[C@H]32)nc1,139.7
14,O=C(O)C(F)(F)F.O=C(O)C(F)(F)F.O=C(O)C(F)(F)F.c1cc(CN2CCN3C[C@H](Oc4cncnc4)C[C@H]3C2)ccn1,106.9
15,CN(C)CCN1CCN(Cc2cccs2)Cc2cccnc21.O=C(O)C(F)(F)F.O=C(O)C(F)(F)F.O=C(O)C(F)(F)F,92.36
16,O=C(O)C(F)(F)F.O=C(O)C(F)(F)F.O=C1NCC[C@]12CN(Cc1ccncc1)C[C@H]2c1ccccc1,4.919
17,Cc1ncc2c(c1CNC(=O)C1(C)CCCO1)CCNC2 (stereo not given),2.031
18,OCCN1CCN(Cc2cc3c(cc2Br)OCCO3)CC1,1.369
19,Cc1oc(-c2ccco2)nc1CC(=O)N1CCN(CC(C)(C)O)CC1,-7.111
20,CC(C)C(=O)N1C[C@H]2CCCN[C@H]2C1.Cl,-7.068
21,O=C(O)C(F)(F)F.O=C(O)C(F)(F)F.c1ccc(O[C@@H]2CC[C@H]3[C@H]2OCCN3CC2CCOCC2)nc1,-13.85
22,Cn1ccc(CN2CCCC23CCNCC3)n1,-9.611

row,SMILES,Percent Effect [%]
1,Cl.Cl.c1cnc(NCc2cncc3c2CCN(CC2CC2)C3)nc1,93.82
2,CN(Cc1cncnc1)[C@H]1CN(CC2CC2)[C@@H]2CCCO[C@@H]21.O=C(O)C(F)(F)F.O=C(O)C(F)(F)F,-10.71
3,COc1ncccc1CN1CCC2(CC1)COCCN2C.O=C(O)C(F)(F)F.O=C(O)C(F)(F)F,-5.344
4,CC(C)N1CCOCC2(CN(Cc3ccccn3)CCO2)C1.O=C(O)C(F)(F)F.O=C(O)C(F)(F)F.O=C(O)C(F)(F)F (stereo not given),-11.42
5,CC(C)N(C)Cc1cncc2c1CCN(Cc1ccoc1)C2.Cl.Cl.Cl,91.96
6,CCc1cc(N2CCC(NC3CN4CCC3CC4)CC2)nc(N(C)C)n1 (stereo not given),2.929
7,O=C(O)C(F)(F)F.c1cnc(N2CCOCC3(CCCN(Cc4cc[nH]n4)C3)C2)nc1 (stereo not given),-14.28
8,CCCc1nc(C(=O)N[C@H]2COC[C@@H]2N2CCN(C)CC2)cs1,87.61
9,Fc1cnccc1CN1CCC2(CCNCC2)C1,-4.399
10,CC(C)N1CCOC(c2ccnc(N(C)C)n2)C1 (stereo not given),82.78
11,CN(C)C(=O)CN1C[C@@H]2OCCN(c3ncc(F)cn3)[C@@H]2C1,104.1
12,CCN1CCC2(COCc3cnc(NCC4CC4)nc32)C1.O=C(O)C(F)(F)F (stereo not given),-6.306
13,O=C(CC1CCCC1)N1C[C@@H]2C[C@H]1CN2,-37.69
14,Cc1noc(C)c1CN1CCOC2(CCCN(c3nncs3)C2)C1.O=C(O)C(F)(F)F (stereo not given),-6.2
15,Cc1ccc(CN2CCO[C@H]3[C@@H](OCc4cccnc4)CC[C@@H]32)o1.O=C(O)C(F)(F)F.O=C(O)C(F)(F)F,111.1
16,COCCN1CCN(S(=O)(=O)C2CC2)Cc2cccnc21,114
17,Cc1cc(CN2C[C@@H]3COC[C@]3(COCc3csc(C)n3)C2)no1.O=C(O)C(F)(F)F,-7.222
18,CNC(=O)CN1CC[C@H]2CN(C(=O)c3ccc(C)nc3)C[C@H]2C1.O=C(O)C(F)(F)F,-24.07
19,Cc1ccc(CN2CCO[C@H]3[C@H](OCc4cccnc4)CC[C@@H]32)o1.O=C(O)C(F)(F)F.O=C(O)C(F)(F)F,105.6
